Measurements: PubChem BioAssay (EPA / NIEHS)
Inconclusive results are not listed. Activity calls are given as the source filed them. The calls were made as follows, unless noted: active = hit-call score of the fitted dose curve at least 0.9, where 1 is the maximum; inconclusive = response in the unintended direction; inactive = score below 0.9.

Columns and labels:
[1] = test system: Sodium/Iodide Symporter (NIS), SLC5A5 (gene 6528); test: CPHEA_Stoker_NIS_Inhibition_RAIU: CPHEA's Radioactive Iodide Uptake (RAIU) Assay for Sodium/Iodide Symporter (NIS) Inhibition, Stoker and Laws Labs (AID 2283841)
How it was run: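 HEK293T cells stably expressing human NIS (hNIS-HEK293T-EPA) were exposed to test chemicals at 0.001–100uM (0.5% final DMSO) with 125I at a final 329pM in HBSS/10mM HEPES pH 7.4. After 2 hours at room temperature and ice-cold washes, intracellular 125I was counted as CPM and normalized to DMSO wells.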

[2] = CPHEA_Stoker_NIS_Cytotoxicity: Cytotoxicity Assessment for CPHEA's Radioactive Iodide Uptake (RAIU) Assay for Sodium/Iodide Symporter (NIS) Inhibition, Stoker and Laws Labs (AID 2283897)
How it was run: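 hNIS-HEK293T-EPA human kidney cells were exposed for 2 hours at room temperature to test chemicals (0.001–100uM, 0.5% final DMSO) in HEPES-buffered HBSS, pH 7.4. Viability was read as ATP content by luciferase bioluminescence, loss of signal versus DMSO.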

[3] = test system: turtle Thyroid Hormone Receptor, alpha (TRa), gene 101949057; test: ATG_trTRa_XSP2: Attagene TRANS-FACTORIAL Multi-Species (XSP1) HepG2 Assay for turtle Thyroid Hormone Receptor, alpha (TRa) (AID 2283834);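 also: hits raise reporter mRNA over the DMSO baseline so AC50 marks activators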
How it was run: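 HepG2 cells transiently transfected with multiplexed GAL4-UAS reporter units expressing chimeric NR-Gal4 proteins were dosed for 24 hours. Reporter mRNA was quantified by RT-PCR with 6-FAM labelling and capillary electrophoresis, gain of signal scored against DMSO.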

[4] = ATG_M_61_XSP2: Attagene TRANS-FACTORIAL Multi-Species (XSP2) HepG2 Assay for M61 Transcription Factor (Internal Marker) (AID 2283835; active = hit-call score of the fitted dose curve at least 0.9, where 1 is the maximum; inactive = score below 0.9;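 also: active means a rise in signal above the DMSO baseline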)
How it was run: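 Internal background marker, read as RT-PCR/capillary-electrophoresis reporter mRNA 24 h post-dose in transiently transfected HepG2 cells. Androgen receptor stimulated with 3 nM 6-alpha-fluorotestosterone plus 1.5 nM norgestrel; gain of signal versus DMSO analysed.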

[5] = target: zebrafish Thyroid Hormone Receptor beta (TRb), thrb (gene 30607) (UniProt Q9PVE4); test: ATG_zfTRb_XSP2: Attagene TRANS-FACTORIAL Multi-Species (XSP1) HepG2 Assay for zebrafish Thyroid Hormone Receptor beta (TRb) (AID 2283836)
Chain of zebrafish Thyroid Hormone Receptor beta (TRb), thrb (gene 30607) (Q9PVE4 whole entry, looked up): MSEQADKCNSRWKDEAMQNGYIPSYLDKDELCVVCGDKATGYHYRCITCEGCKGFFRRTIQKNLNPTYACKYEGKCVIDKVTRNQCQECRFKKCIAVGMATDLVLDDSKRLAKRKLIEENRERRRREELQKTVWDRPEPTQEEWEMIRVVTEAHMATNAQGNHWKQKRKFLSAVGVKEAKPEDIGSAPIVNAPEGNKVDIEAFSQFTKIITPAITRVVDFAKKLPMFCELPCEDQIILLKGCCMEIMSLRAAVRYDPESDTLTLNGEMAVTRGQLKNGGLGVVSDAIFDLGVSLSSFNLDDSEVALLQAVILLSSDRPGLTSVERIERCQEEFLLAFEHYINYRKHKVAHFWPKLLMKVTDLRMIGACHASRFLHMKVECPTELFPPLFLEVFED
How it was run: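 Multiplexed trans-activation in HepG2 cells, 24 h treatment, with reporter mRNA read by RT-PCR and capillary electrophoresis. Gain-of-signal against DMSO.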

[6] = target: human Thyroid hormone Receptor alpha (TRa), THRA (gene 7067) (UniProt P10827); test: ATG_hTRa_XSP2: Attagene TRANS-FACTORIAL Multi-Species (XSP2) HepG2 Assay for human Thyroid hormone Receptor alpha (TRa) (AID 2283838)
Chain of human Thyroid hormone Receptor alpha (TRa), THRA (gene 7067) (P10827 whole entry, looked up, the tested form may be a part): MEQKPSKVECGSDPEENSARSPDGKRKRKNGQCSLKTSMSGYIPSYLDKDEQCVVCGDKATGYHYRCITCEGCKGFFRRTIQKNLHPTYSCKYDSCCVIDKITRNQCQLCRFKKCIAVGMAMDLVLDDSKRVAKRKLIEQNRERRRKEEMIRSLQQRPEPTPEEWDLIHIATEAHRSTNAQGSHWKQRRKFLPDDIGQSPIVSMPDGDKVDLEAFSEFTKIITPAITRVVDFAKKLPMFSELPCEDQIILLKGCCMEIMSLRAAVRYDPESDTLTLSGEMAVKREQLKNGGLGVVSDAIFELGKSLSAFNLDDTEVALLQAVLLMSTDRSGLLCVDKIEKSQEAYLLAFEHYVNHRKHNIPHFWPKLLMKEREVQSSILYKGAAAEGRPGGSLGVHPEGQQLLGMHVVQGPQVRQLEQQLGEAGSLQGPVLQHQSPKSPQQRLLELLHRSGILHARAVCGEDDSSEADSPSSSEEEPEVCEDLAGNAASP
How it was run: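 Gain-of-signal in reporter mRNA, relative to DMSO, after 24 h dosing of transfected HepG2; quantitation by RT-PCR fragment analysis on capillary electrophoresis.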

[7] = target: human Thyroid hormone Receptor beta (TRb), THRB (gene 7068) (UniProt P10828); test: ATG_hTRb_XSP2: Attagene TRANS-FACTORIAL Multi-Species (XSP2) HepG2 Assay for human Thyroid hormone Receptor beta (TRb) (AID 2283840);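 also: actives raise reporter mRNA so potency reflects agonist-like gain of signal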
Chain of human Thyroid hormone Receptor beta (TRb), THRB (gene 7068) (P10828 whole entry, looked up, the tested form may be a part): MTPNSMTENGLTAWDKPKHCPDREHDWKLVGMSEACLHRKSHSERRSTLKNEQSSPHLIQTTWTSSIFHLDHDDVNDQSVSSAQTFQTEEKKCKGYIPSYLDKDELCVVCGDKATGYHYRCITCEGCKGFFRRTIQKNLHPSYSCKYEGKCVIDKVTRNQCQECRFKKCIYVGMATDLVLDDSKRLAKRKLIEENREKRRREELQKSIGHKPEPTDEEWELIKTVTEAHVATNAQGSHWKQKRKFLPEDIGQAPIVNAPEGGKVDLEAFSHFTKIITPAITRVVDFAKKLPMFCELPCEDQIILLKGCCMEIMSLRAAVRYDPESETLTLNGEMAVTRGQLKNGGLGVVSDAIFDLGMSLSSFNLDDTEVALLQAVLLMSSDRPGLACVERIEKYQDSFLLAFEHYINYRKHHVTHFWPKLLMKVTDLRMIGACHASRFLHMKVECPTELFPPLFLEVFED
How it was run: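 HepG2 cells were transiently transfected with GAL4-UAS multiplexed reporter units expressing chimeric NR-Gal4 proteins, dosed 24 h; reporter mRNA was quantified by RT-PCR, fluorescent labeling, HpaI digestion and capillary electrophoresis, fitted for gain of signal versus DMSO.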

[8] = CEETOX_H295R_11DCORT_noMTC: CeeTox H295R High-throughput Steroidogenesis Assay for 11-Deoxycortisol (11DCORT), maximum tolerated concentration (MTC) filtered results only (AID 2283911; active = hit-call score of the fitted dose curve at least 0.9, where 1 is the maximum; inactive = score below 0.9); conditions: actives raise or lower the signal
How it was run: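 HPLC-MS/MS read-out of 11-deoxycortisol after MTBE extraction of H295R medium. Cells: forskolin 10 uM pre-stimulation 48 h, chemical 48 h, 0.1% DMSO final. Bidirectional fit vs DMSO baseline; no MTC filtering.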

[9] = CEETOX_H295R_OHPREG_noMTC: CeeTox H295R High-throughput Steroidogenesis Assay for OH-Pregnenolone (OHPREG), maximum tolerated concentration (MTC) filtered results only (AID 2283912; active = hit-call score of the fitted dose curve at least 0.9, where 1 is the maximum; inactive = score below 0.9); conditions: actives raise or lower the signal
How it was run: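 Medium 17alpha-hydroxypregnenolone quantified by reverse-phase HPLC-MS/MS after 48 h chemical exposure of forskolin-prestimulated (10 uM, 48 h) H295R, 0.1% DMSO final. Fitting bidirectional relative to DMSO; no maximum-tolerated-concentration filtering applied.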

[10] = CEETOX_H295R_OHPROG_noMTC: CeeTox H295R High-throughput Steroidogenesis Assay for OH-Progesterone (OHPROG), maximum tolerated concentration (MTC) filtered results only (AID 2283914; active = hit-call score of the fitted dose curve at least 0.9, where 1 is the maximum; inactive = score below 0.9); conditions: actives raise or lower the signal
How it was run: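 After 48 h forskolin (10 uM) prestimulation, H295R adrenal cells received test chemical in 0.1% DMSO for 48 h. Medium 17alpha-hydroxyprogesterone was MTBE-extracted and measured by HPLC-MS/MS; gain or loss relative to DMSO, no MTT-based MTC filtering.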

[11] = CEETOX_H295R_CORTISOL_noMTC: CeeTox H295R High-throughput Steroidogenesis Assay for Cortisol, maximum tolerated concentration (MTC) filtered results only (AID 2283916; active = hit-call score of the fitted dose curve at least 0.9, where 1 is the maximum; inactive = score below 0.9); conditions: actives raise or lower the signal
How it was run: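 Cortisol secretion measured by LC-MS/MS after 48 h chemical treatment (final 0.1% DMSO) of forskolin-primed (10 uM, 48 h) H295R cells; gain or loss fitted relative to DMSO, without maximum-tolerated-concentration filtering.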

[12] = CEETOX_H295R_CORTIC_noMTC: CeeTox H295R High-throughput Steroidogenesis Assay for Corticosterone (CORTIC), maximum tolerated concentration (MTC) filtered results only (AID 2283917; active = hit-call score of the fitted dose curve at least 0.9, where 1 is the maximum; inactive = score below 0.9); conditions: actives raise or lower the signal
How it was run: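 Human adrenal H295R cells were prestimulated 48 h with 10 uM forskolin, then exposed 48 h to chemical in 0.1% DMSO. Medium corticosterone was MTBE-extracted and quantified by HPLC-MS/MS; bidirectional fits versus DMSO, concentrations not MTC-filtered.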

[13] = CEETOX_H295R_DOC_noMTC: CeeTox H295R High-throughput Steroidogenesis Assay for DOC, maximum tolerated concentration (MTC) filtered results only (AID 2283918; active = hit-call score of the fitted dose curve at least 0.9, where 1 is the maximum; inactive = score below 0.9); conditions: actives raise or lower the signal
How it was run: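 11-Deoxycorticosterone secreted by human adrenal H295R cells quantified by HPLC-MS/MS after 48 h chemical exposure (0.1% DMSO), following 48 h 10 uM forskolin prestimulation. Concentrations not filtered by MTT-derived MTC; bidirectional fitting.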

[14] = CEETOX_H295R_ESTRADIOL_noMTC: CeeTox H295R High-throughput Steroidogenesis Assay for Estradiol, maximum tolerated concentration (MTC) filtered results only (AID 2283919; active = hit-call score of the fitted dose curve at least 0.9, where 1 is the maximum; inactive = score below 0.9); conditions: actives raise or lower the signal
How it was run: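 Readout: dansyl-derivatized estradiol quantified by LC-MS/MS in medium from H295R cells dosed 48 h (0.1% DMSO) following 48 h forskolin (10 uM) prestimulation. Gain or loss of signal fitted against DMSO; no MTC filtering applied.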

[15] = CEETOX_H295R_PROG_noMTC: CeeTox H295R High-throughput Steroidogenesis Assay for Progesterone (PROG), maximum tolerated concentration (MTC) filtered results only (AID 2283920; active = hit-call score of the fitted dose curve at least 0.9, where 1 is the maximum; inactive = score below 0.9); conditions: actives raise or lower the signal
How it was run: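 Progesterone secreted into medium was measured by HPLC-MS/MS after MTBE extraction, following 48 h chemical exposure (0.1% DMSO) of forskolin-prestimulated (10 uM, 48 h) H295R adrenal cells. Gain or loss fitted against DMSO; no MTC filtering.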

[16] = CEETOX_H295R_ESTRONE_noMTC: CeeTox H295R High-throughput Steroidogenesis Assay for Estrone, maximum tolerated concentration (MTC) filtered results only (AID 2283921; active = hit-call score of the fitted dose curve at least 0.9, where 1 is the maximum; inactive = score below 0.9); conditions: actives raise or lower the signal
How it was run: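 Estrone in spent medium, quantified by tandem MS following dansyl chloride derivatization, after 48 h chemical exposure (0.1% DMSO) of forskolin-prestimulated (10 uM, 48 h) H295R cells; concentrations not MTC-filtered, bidirectional fit against DMSO.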

Measured: outcome

CCc1ccc(O)c(C(C)(C)C)c1
inactive: [1] | [2]

Cn1cc[nH]c1=S
inactive: [1] | [2]

CCCCN1C(=O)[C@@H]([C@H](O)C2CCCCC2)NC(=O)C12CCN(Cc1ccc(Oc3ccc(C(=O)O)cc3)cc1)CC2
inactive: [2]

CCN(CC)C(=S)SSC(=S)N(CC)CC
inactive: [3] | [4] | [5] | [6] | [7] | [1] | [2]

O=S(=O)(O)CCC(F)(F)C(F)(F)C(F)(F)C(F)(F)C(F)(F)C(F)(F)F
inactive: [1]

NC(=O)N1c2ccccc2C=Cc2ccccc21
inactive: [1] | [2]

c1ccc(C(O[C@@H]2CCCN(CCc3ccc4c(c3)OCO4)C2)c2ccccc2)cc1
inactive: [1] | [2]

CCCCC(CC)C(=O)OCCOCCOCCOC(=O)C(CC)CCCC (stereo not drawn)
inactive: [1] | [2]

c1ccc2cc3ccccc3cc2c1
inactive: [8] | [9] | [10] | [11] | [12] | [13] | [14] | [15] | [16]
